# Compounds with a hit are over-represented: about 17% of the library has one in this group of screens.
# ATXN2 expr inh – Primary qHTS for Inhibitors of ATXN expression. Potency, µM (series often up to 57 µM), for inactives: at the highest dose activity change, negative = inhibition, actives largely listed as inhibitors. 360,000 tested, 0.72% active. HEK-293 ATXN2-luciferase reporter, luminescence, 24 h; note: % is set by controls: 0 for no effect and ±100 for the full control effect; nearly all actives have a fitted effect of over 55% in size
#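 qHTS (up to 57 uM final) was run with 24 h compound exposure of reporter cells at 37 °C. Each well was multiplexed: SteadyGlo luminescence measured ATXN2-luciferase expression after a fluorogenic Gly-Phe-AFC viability readout (25 uM final).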
# TGFb inhibitor – qHTS for Inhibitors of TGF-b. HepG2 CAGA-GFP TGF-b/SMAD3 reporter, GFP fluorescence, 18 h; TGF-beta stimulated, 500 pg/mL final. AID 588855, 2011. 410,000 tested, 1.2% active. Potency, µM (series often up to 46.1 µM), without a hit: top-dose activity, negative = inhibition, most hits filed as inhibitors; note: % is set by controls: 0 for no effect and ±100 for the full control effect; nearly all actives have a fitted effect of over 65% in size
#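 Using HEPG2 CAGA-GFP reporter cells at 1000 cells/well, we pinned test compounds, stimulated with recombinant TGF-beta (500 pg/mL final) and measured total well GFP after 18 h.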
# DT40 TDP1 CPT – qHTS for Inhibitors of human tyrosyl-DNA phosphodiesterase 1 (TDP1): qHTS in cells in presence of CPT; Potency, µM (titrated, usually from 46.2 µM), without a hit: top-dose activity change, negative = growth inhibition, hits mostly inhibitors; chicken DT40 Tdp1-/-;hTDP1 cells + 20 nM CPT, ATP luminescence, 48 h; 420,000 tested, 12% active; note: % is set by controls: 0 for no effect and ±100 for the full control effect; nearly all actives have a fitted effect of over 55% in size
#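 Cell growth measured by CellTiter-Glo luminescence after a minimum 48 h, 37 C compound exposure with 20 nM CPT in Tdp1-knockout DT40 cells stably expressing hTDP1, seeded 400/well; qHTS titration format.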
# S2 tox – Viability Counterscreen for Primary qHTS for Inhibitors of ATXN expression. S2 cells (HEK-293 line with an ATXN2-luciferase reporter) viability, CellTiter-Fluor protease fluorescence, 24 h. Potency, µM (highest dose often 56.7 µM), most hits filed as cytotoxic. 400,000 tested, 0.49% active; note: nearly all actives have a fitted effect of over 40% in size
# HepG2 tox-1 – qHTS for Inhibitors of TGF-b: Cytotox Counterscreen; Potency, µM (doses to about 46.1 µM), for inactives: at the top dose activity change, negative = cytotoxicity, actives largely listed as cytotoxic; HepG2 CAGA-GFP viability, ATP luminescence, 18 h; 410,000 tested, 0.76% active; AID 588856, 2011
#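 CellTiter-Glo luminescence gave cytotoxicity after 18 hours at 37 degrees C. The cells were HepG2 CAGA-GFP in 1% FBS DMEM, stimulated with 500 pg/mL TGF-beta after compound addition. %Activity was normalised to no-cell wells (complete cell-killing) and DMSO (no toxicity), and curves were fitted and classified.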
# TDP1 cell noCPT – qHTS for Inhibitors of human tyrosyl-DNA phosphodiesterase 1 (TDP1): qHTS in cells in absence of CPT; DT40 Tdp1-/- hTDP1 cells, no CPT, ATP luminescence, 48 h; Potency, µM (highest dose often 46.2 µM), without a hit: at the highest dose activity change, negative = growth inhibition, most hits filed as inhibitors; 420,000 tested, 15% active; AID 686978, 2013; note: % is set by controls: 0 for no effect and ±100 for the full control effect; nearly all actives have a fitted effect of over 55% in size
#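 Camptothecin absent (DMSO only). Human TDP1-complemented DT40 knockout cells, 400 cells/well, 37 °C for minimum 48 hr; ATP measured via CellTiter-Glo, 30 min dark incubation, luminescence.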
# TGFb confirm – qHTS for Inhibitors of TGF-b: Confirmation of Cherry Picks. shares compounds with TGFb inhibitor. HepG2 CAGA-GFP TGF-b reporter, GFP fluorescence, 18 h; cells stimulated with TGF-beta, 500 pg/mL. Potency, µM (doses to about 46.1 µM), inactives show at the highest dose activity, negative = inhibition, actives largely listed as inhibitors. 1,600 tested, 63% active. AID 720534, 2013; note: % is set by controls: 0 for no effect and ±100 for the full control effect; nearly all actives have a fitted effect of over 65% in size
# HepG2 tox-2 – qHTS for Inhibitors of TGF-b: Cytotox Counterscreen for Cherry Picks; shares compounds with TGFb inhibitor; HepG2 CAGA-GFP viability, ATP luminescence, 18 h; cells stimulated with TGF-beta, 500 pg/mL; Potency, µM (titrated, usually from 46.1 µM), for the others: at the highest dose activity, negative = cytotoxicity, hits mostly inhibitors; 1,600 tested, 27% active; AID 720535, 2013; note: % is set by controls: 0 for no effect and ±100 for the full control effect; nearly all actives have a fitted effect of over 70% in size
# TGFb CCL64 inh – qHTS for Inhibitors of TGF-b: CCL64 Cells Orthogonal Assay for Cherry Picks | CCL64 CAGA-GFP reporter, TGF-b stimulated, GFP fluorescence, 18 h | shares compounds with TGFb inhibitor | 1,600 tested, 41% active | Potency, µM (highest dose often 46.1 µM), without a hit: at the top dose activity, negative = inhibition, hits mostly inhibitors; note: nearly all actives have a fitted effect of over 65% in size
# COP TGFb inh – qHTS for Inhibitors of TGF-b: Hit Validation in HepG2 Cells using COP promoter. shares compounds with TGFb inhibitor. HepG2 COP-GFP TGF-b reporter, GFP fluorescence, 18 h; cells stimulated by added recombinant TGF-beta. Potency, µM (top dose mostly 46.1 µM), for the others: at the top dose activity, negative = inhibition, actives largely listed as inhibitors. 1,600 tested, 3% active; note: nearly all actives have a fitted effect of over 70% in size
# The depositor's hits bear a star; i = inactive; ? = inconclusive; / = not tested or not shown. Calls come from the whole dose curve; as a rule, active = well fitted curve in the direction sought with a large enough effect; inconclusive = small, poorly fitted or top-dose-only effect, or another doubt; inactive = no such curve, though single readings can be large; an effect the other way counts as inactive or inconclusive. Potency is the fitted concentration of half-maximal effect.
SMILES,ATXN2 expr inh,TGFb inhibitor,DT40 TDP1 CPT,S2 tox,HepG2 tox-1,TDP1 cell noCPT,TGFb confirm,HepG2 tox-2,TGFb CCL64 inh,COP TGFb inh
Cc1ccccc1CNC(=O)CN1C(=O)CCCc2ccccc21,2%,9%,-7%,i,-12%,-17%,/,/,/,/
Cc1ccc(NC(=O)CSc2nn(-c3ccc(Cl)cc3)c(=S)s2)cc1S(=O)(=O)N(C)C,-33%,?,9.2µM*,i,-16%,?,?,?,3%,12%
CCN(CC)CC(C)(C)C(=O)/C=C/c1ccc(/C=C/C(=O)C(C)(C)CN(CC)CC)cc1,4µM*,4.5µM*,0.52µM*,5.6µM*,5µM*,0.41µM*,3.3µM*,3.3µM*,4.6µM*,?
CCN(CC)S(=O)(=O)c1ccc(NC(=O)COC(=O)CNC(=O)C2CCCCC2)cc1,8%,-5%,-5%,i,27%,1%,/,/,/,/
COc1ccccc1-c1cncnc1-n1ccnc1,/,/,-6%,/,/,-27%,/,/,/,/
O=S(=O)(Nc1ccc(-c2ccc(N3CCCC3)nn2)cc1)c1ccc(C(F)(F)F)cc1,-12%,?,?,i,-25%,?,/,/,/,/
Cc1cc(C(=O)NC2CCCN(Cc3ccccc3F)C2)no1 (centres undefined),/,-23%,-20%,i,-9%,-28%,/,/,/,/
CN(C)S(=O)(=O)c1cc(NC(=O)CSc2nn(-c3ccc(Cl)cc3)c(=S)s2)ccc1Cl,?,11µM*,?,i,4%,?,3.7µM*,?,?,45%
Oc1ccccc1-c1n[nH]c(-c2ccccc2O)n1,-19%,2.8µM*,3.7µM*,?,-61%,5.2µM*,?,?,?,4%
CC(=O)Nc1ccc2[nH]c3ccccc3c2c1,9%,13%,-13%,i,0%,1%,/,/,/,/
Cc1ccc(S(=O)(=O)N2CCOCC2)cc1C(=O)Nc1nc(-c2ccccn2)cs1,?,?,5.2µM*,?,-5%,4.1µM*,9.2µM*,?,?,9%

# Bioassay records as filed in PubChem BioAssay.
